The record followed here is the OligoGym collection.
Further: reference of the scale not given here.

One assay concerns the target AWAT2. Put plainly: pooled miR-30 sensor sort-seq; sequence = guide strand. The following applies: shRNA.
In the case of ATATTTAGCCACGATCTCCTGG, the sensor-assay potency score (higher = more potent) was -0.175. The same measure, in the same setting: then TATTTAGCCACGATCTCCTGGC, with -0.00517; and ATAAGCACAGTGACAGGCCAGT, with -0.973; and TAGACATTACATATTCTCTGAG, with 0.0457. The same measure, in the same setting: then TCTTGGTGAAGCCACGTCCATA, with -1.6. On the same count and under the same terms, under TTGAGAGGGAAATAATCGCTGT stands -0.0931.

For the sequence TGAGATACCAAACTTGGTCTTA, the sensor-assay potency score (higher = more potent) is -0.0616. Take TTCTTGGGACTATCTCACCAGT: the sensor-assay potency score (higher = more potent) is -1.17. Same read-out and setting: then TTGACAGCAATCACAGTGGTTG, with -0.667; and TTAGCCACGATCTCCTGGCTTG, with -0.416. For the sequence ATAATCGCTGTAGTGTTTCCAC, the sensor-assay potency score (higher = more potent) was -0.0859. With TAAGAATAAGCACAGTGACAGG, the sensor-assay potency score (higher = more potent) was -1.65.

The next assay has as its target B3GNT9. The description is as above. The following applies: shRNA.
As for AAGTGGATCTCCTTGAGCGTTA, the sensor-assay potency score (higher = more potent) was -0.755.

Regarding AATTACGTCACCAGCAAGCAGG, the sensor-assay potency score (higher = more potent) is -1.35.

As for TTAGGTTAAAAAAGGTGTCGTC, the sensor-assay potency score (higher = more potent) was -0.179. On the same count and under the same terms, under TGTAGTACTTGCTAGCCCGCGT stands -0.0178.

For the sequence TGCACTACAACCAGCTCACGGT, the sensor-assay potency score (higher = more potent) is -0.863.

With TTAATGAGCAGTGGAAACCGCC, the sensor-assay potency score (higher = more potent) is -0.997. On the same count and under the same terms, under AAAAACGAAGCGCACGTCGGGG stands -1.1; under TCGGGGATGTAGTACTTGCTAG, -1.49. On the same count and under the same terms, then TAGTACTTGCTAGCCCGCGTGC, with -1.22; and TAGAAAGTGGATCTCCTTGAGC, with -0.561. Same read-out and setting: under TTCACGAACACATCTGCGTCGC stands 0.331; under TCGGGTAACTGGAACGCGCGGG, -0.607.

The next assay addresses BABAM1. Described as above. The following applies: shRNA.
With ATCGTCTGCACGTTCTCTGTGA, the sensor-assay potency score (higher = more potent) was -0.356. As to TTATCCATGACAAACTAGGAGT, the sensor-assay potency score (higher = more potent) was -0.739. For the sequence TTGGCAGTGACATTTCCTCTGA, the sensor-assay potency score (higher = more potent) is -0.685. The same measure, in the same setting: under AAACATATCCTTCCAACTCATC stands -1.73; under TTTGTCCGCACGAACATCTCAA, -0.413. As for TTTCTCTGGACAGTTGACCCTT, the sensor-assay potency score (higher = more potent) stood at 0.0375.

On to AAACTCGTGGCTTTTGTCGATC, for which the sensor-assay potency score (higher = more potent) was -1.23. On the same count and under the same terms, under TCGATCTTGTGTTTTGTCCGCA stands 0.0335. Regarding TTCTCTGGACAGTTGACCCTTG, the sensor-assay potency score (higher = more potent) stood at 0.0913. Same read-out and setting: under TTCTGGGAGACATTGAGGGCGT stands -0.794; under TATCCTTCCAACTCATCTCCTC, 0.00157.

Another assay has as its target BARX2. The assay is described as above. The settings on record: shRNA.
For the sequence TTCTCTTCAGCTTCAATCTCTT, the sensor-assay potency score (higher = more potent) was -0.0921. The same measure, in the same setting: under TCCGTCTCTGACTCGCTGCTGG stands -0.99. The same measure, in the same setting: under TTAAGAACCATTTTCTTCCATT stands -0.688; under TGCTTCACAGAGCTCCTCCTGC, -0.821.
